Assay results from PubChem BioAssay AID485273 (Sanford-Burnham Center for Chemical Genomics, 2010).
Where “and” joins values, the source holds several entries; their conditions need not be identical. Identical values can stand only once. About 1,500 (0.45%) of roughly 330,000 compounds were called active. This is one part of a sample in which actives are shown more often than they occur. Rule as the data show it: active = inhibition above about 45% (passing the limit was not always enough); inconclusive = no clear call, values can overlap the other calls.

target: Ubiquitin-conjugating enzyme E2 N (Homo sapiens) (UniProt P61088); experiment: blockers of UBC13 ubiquitin chain synthesis – biochemical, TR-FRET, uHTS, primary screen (AID 485273); settings: UBC13 polyubiquitin chain formation, at 20 µM, active compounds read high
Sequence (P61088 whole entry, looked up): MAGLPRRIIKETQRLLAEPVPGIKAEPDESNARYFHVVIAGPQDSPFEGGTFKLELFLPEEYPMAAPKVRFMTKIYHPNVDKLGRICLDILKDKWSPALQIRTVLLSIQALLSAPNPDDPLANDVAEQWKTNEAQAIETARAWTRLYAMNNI

| SMILES | inhibition |
| --- | --- |
| Cn1c(SCC(=O)c2ccccc2)ncc(C(=O)Nc2ccc(F)cc2)c1=O | 36.4% (inactive) |
| O=C(NNC(=O)c1cc(-c2ccccc2Cl)nc2ccccc12)c1csc(N2CCOCC2)n1 | 1.5% (inactive) |
| FC(F)(F)c1ccnc(Oc2ccc(C3=NCCS3)cc2)c1 | 7.6% (inactive) |
| O=C(NNC(=O)c1ccc(Cl)nc1)c1ccc(Br)cc1 | 6.7% (inactive) |
| CC(Oc1ccccc1)C(=O)Nc1oc(-c2ccco2)c(-c2ccco2)c1C#N (centres undefined) | -15.8% (inactive) |
| CCOc1ccc(C(C(=O)NC2CCCC2)N(C(=O)c2snc(C(N)=O)c2N)C2CCCC2)cc1 (centres undefined) | 5.2% (inactive) |
| CCCc1cc(=O)[nH]c2nnc(SCC(=O)Nc3nnc(SCC)s3)n12 | -15.5% (inactive) |
| C#CCOCCOCCOCCNc1nc(N2CCN(C(=O)[C@H](CCC(=O)O)n3cc(C(N)CO)nn3)CC2)nc(N2CCN(C(=O)[C@H](CCCCN)n3cc(C(N)CC(C)C)nn3)CC2)n1 (some centres undefined) | -3.6% (inactive) |
| COc1cc(NC(=O)c2ccc(CNc3c(N4CCCC4)c(=O)c3=O)cc2)cc(OC)c1OC | -3.8% (inactive) |
| Cc1cccc(-n2cnc(C(=O)Nc3cccnc3)c2)n1 | -3.6% (inactive) |
| O=C(COC(=O)Cn1cnc2ccccc2c1=O)NCC12CC3CC(CC(C3)C1)C2 | 17.4% (inactive) |
| Cc1cc(C)nc(N2C(=O)CC(Cc3ccccc3)C2=O)n1 (centres undefined) | -12.4% (inactive) |
| COc1cc(/C=N/NC(=O)CNC(=O)c2ccncc2)ccc1OC(C)=O | -6.5% (inactive) |
| Cc1ccc(S(=O)(=O)N(C)c2ccc(OCC(=O)OCC(=O)N(CC#N)c3ccccc3)cc2)cc1 | -0.2% (inactive) |
| COc1ccc(-n2nnnc2-c2nc3ccccc3s2)cc1 | 53.4% (active) |
| Cc1cc(C)n(CC(O)COc2ccc(C(C)(C)C)cc2)n1 (centres undefined) | -14.2% (inactive) |
| CC[n+]1cc(C)ccc1/C=C/c1ccc(N(C)C)cc1 | -286% (inactive) |
| O=C(CCN1C(=O)C2CCCCC2C1=O)Nc1ccc(OC(F)F)cc1 (centres undefined) | 1.3% (inactive) |
| CCCCNC(=S)N/N=C1\CCCCc2ccccc21 | 0.6% (inactive) |
| Cc1sc2ncnc(N3CCC(C(=O)Nc4ccc(F)cc4Cl)CC3)c2c1C | 17.7% (inactive) |
| C/C(=N\NC(=O)OC(C)(C)C)c1ccc[nH]1 | 0.6% (inactive) |
| Cc1cccc(N(C(=O)c2sc(C)nc2C)C(C(=O)NCC2CCCO2)c2ccccc2)c1 (centres undefined) | 2.5% (inactive) |
| N#Cc1c(-c2ccc(Cl)cc2)c2c([nH]c1=S)CCCC2 | 47.4% (active) |
| C=CCn1c(=S)sc2c(=O)[nH]c(C)nc21 | -13.8% (inactive) |
| O=C(Nc1ccon1)c1nc[nH]c1C(=O)NCc1ccccc1 | -4.8% (inactive) |
| Cc1cccc(NC(=O)c2cccc(S(=O)(=O)N3CCCC3)c2)n1 | 2.6% (inactive) |
| COc1ccc(C)cc1S(=O)(=O)N(CC(=O)Nc1cccc([N+](=O)[O-])c1)c1ccc(C)cc1 | -5.5% (inactive) |

| SMILES | inhibition |
| --- | --- |
| O=C(NCc1csc(-c2cccs2)n1)C1CC1 | -1.3% (inactive) |
| Cc1ccc(C(C(=O)NCC2CCCO2)N(C(=O)c2snc(C(N)=O)c2N)c2ccc(C(C)C)cc2)o1 (centres undefined) | 45.7% (active) |
| O=C(COc1ccc2ccc(=O)oc2c1)NCC(O)c1ccccc1 (centres undefined) | 4.2% (inactive) |
| COc1cccc(CN(C)CC(O)COC(c2ccccc2)c2ccccc2C)c1 (centres undefined) | 19.2% (inactive) |
| CCCC[C@@H]1CN=C(N)N1CCc1cc(C(F)(F)F)cc(C(F)(F)F)c1 | 66.9% (active) |
| OCCN(Cc1ccccc1)Cc1ccc(Cl)cc1 | 5.2% (inactive) |
| CCc1c(C)nc(SCC(=O)NC2CCCC2)[nH]c1=O | -1.8% (inactive) |
| Cc1ccc(NC(=O)c2cnc(SCC(=O)NCC3CCCO3)n(C)c2=O)cc1 (centres undefined) | 93.1% (active) |
| CCCNC(=O)NC(=O)COC(=O)CC(NC(N)=O)c1ccc(Cl)cc1 (centres undefined) | 1% (inactive) |
| CC1(C)O[C@@H]2[C@H](O1)[C@@H](COS(=O)(=O)O)O[C@H]2n1cnc2c(=O)[nH]cnc21 | -0.9% (inactive) |
| COc1ccc(-c2sc3ccccc3c2-c2ccc(OCCN3CCOCC3)cc2)cc1 | 54.3% (active) |
| CCOc1ccc2nc(N(CCCN(C)C)C(=O)c3ccc(C(=O)c4ccccc4)cc3)sc2c1 | 87.8% (active) |
| CCCCN(C)CCCNC(=O)c1cc(-c2cccs2)nc2ccccc12 | 48.3% (active) |
| CC(=O)c1cccc(NC(=O)C2CCCN2S(=O)(=O)c2cccc3nsnc23)c1 (centres undefined) | -4.7% (inactive) |
| Cc1c(CN2CCC(CO)(CCOc3ccccc3)CC2)[nH]c2ccc(Cl)cc12 | 72.1% (active) |
| CCN(CC)S(=O)(=O)c1cc(C(=O)Nc2ccccn2)ccc1C | -8.9% (inactive) |
| c1ccc(-n2nnnc2-c2cccnc2)cc1 | 16.1% (inactive) |
| CSCCC(NC(=O)c1ccc(Cl)cc1Cl)C(=O)NNC(=O)c1csc(N2CCOCC2)n1 (centres undefined) | 58.4% (active) |
| CNc1nccc(-c2ccc(Cl)cc2)c1C#N | 9.5% (inactive) |
| C=CCNCCCCOc1ccccc1 | 9.8% (inactive) |
| CC(C)Nc1ccc(-n2nc3ccccc3[n+]2[O-])cc1 | 0.3% (inactive) |
| Cc1ccccc1C(CC(=O)c1cccs1)C(C#N)C#N (centres undefined) | 4.5% (inactive) |
| COc1ccc2c(CC(=O)NNC(=O)c3ccccc3F)coc2c1 | 7.9% (inactive) |
| CCN(CC)CCC(c1cc(OC)c(OC)c(OC)c1)c1c(OC)cc(OC)c2c(-c3ccccc3)cc(=O)oc12 (centres undefined) | 50.2% (active) |
| CC1CN(C(=O)CCC(=O)NC2CCN(Cc3ccccc3)CC2)c2ccccc2O1 (centres undefined) | 4.7% (inactive) |
| COC(=O)Nc1ccc(S(=O)(=O)N(C)CC(F)(F)C(F)F)cc1 | 4.1% (inactive) |
| CCCCCN(C(=O)CCC(=O)OCC(=O)NCc1ccc(OC)cc1)c1c(N)n(CCCC)c(=O)[nH]c1=O | 2.5% (inactive) |

| SMILES | inhibition |
| --- | --- |
| CC(=O)N1CCC(N(C(=O)Nc2ccc(Cl)cc2)C(C)C)CC1 | -2.5% (inactive) |
| C=CCSC1=C(C#N)C(c2cc(Br)c(O)c(OC)c2)CC(=O)N1 (centres undefined) | 1.6% (inactive) |
| O=C(CCCOc1ccccc1)NCc1ccco1 | 6.4% (inactive) |
| O=S(=O)(c1ccc(NC(=S)NN=C(C2CC2)C2CC2)cc1)N1CCOCC1 | 45.9% (active) |
| Cc1ccc2nc(Nc3ccccc3O)nc(-c3ccccc3)c2c1 | 0.7% (inactive) |
| CCCC(=O)N(CCN1CCOCC1)c1nc2ccc(OCC)cc2s1 | -2.6% (inactive) |
| COc1cccc(NC(=O)CN(C)C(=O)c2cc(C3CC3)nn2-c2ccccc2)c1 | -2.2% (inactive) |
| C#CCOCCOCCOCCNc1nc(N2CCN(C(=O)[C@H](CCC(=O)O)n3cc(C(N)CO)nn3)CC2)nc(N2CCN(C(=O)[C@H](CCCCN)n3cc(C(N)[C@H](C)CC)nn3)CC2)n1 (some centres undefined) | 5.8% (inactive) |
| O=C(Cn1c[n+](CC(=O)c2ccc([N+](=O)[O-])cc2)cn1)c1ccc([N+](=O)[O-])cc1 | -18.4% (inactive) and -8% (inactive) |
| CCCC[C@@H]1CN=C(N)N1CCc1cccc(F)c1 | 13.5% (inactive) |
| Cc1cc(C)c(SCCc2ccncc2)c(C)c1 | 5.6% (inactive) |
| O=C(Cc1ccc(-n2c(=O)[nH]c3ccccc3c2=O)cc1)N1CCN(c2cccc(Cl)c2)CC1 | -5.1% (inactive) |
| Cc1nc(N2CCOCC2)c2c(C)c(C(=O)Nc3ccc(C(F)(F)F)cc3)sc2n1 | 5.6% (inactive) |
| C#CCOCCOCCOCCNc1nc(N2CCN(C(=O)C(Cc3ccc(O)cc3)n3cc(C(N)CC(C)C)nn3)CC2)nc(N2CCN(C(=O)C(Cc3ccc(O)cc3)n3cc(C(N)C(C)CC)nn3)CC2)n1 (centres undefined) | 45.5% (active) |
| O=C1C(=O)N(c2ccccc2)c2ccccc21 | -10.7% (inactive) |
| CN(C)CCCN(C(=O)c1ccc(S(=O)(=O)N2CCCCCC2)cc1)c1nc2cc3c(cc2s1)OCCO3 | 85.8% (active) |
| CCOCCCNC(=O)c1cn(CC(C)C)c(=O)c2c1c1ccccc1n2C | 51.1% (active) |
| CCCCn1c(N)c(N(CCOC)C(=O)c2cccc(OCc3ccccc3)c2)c(=O)[nH]c1=O | 0.1% (inactive) |
| Cc1cccc(Nc2nc(NCCO)nc(N3CCCC3)n2)c1 | 11.1% (inactive) |
| O=c1c2c(nc3n1CCCCC3)sc1c(O)cccc12 | 80% (active) |
| CC1(C)CC(=O)c2sc(N)nc2C1 | -5.4% (inactive) |
| Cc1ccc(N(C(=O)c2snc(C(N)=O)c2N)C(C(=O)NCC2CCCO2)c2c[nH]c3ccccc23)cc1 (centres undefined) | 75% (active) |
| CCN(CC(=O)NCc1cccs1)C(=O)c1ccc(OC)c(S(=O)(=O)N2CCOCC2)c1 | -0.3% (inactive) |
| COc1cccc(OC)c1C(=O)Nc1ccc2c(c1)n(C)c(=O)n2C | 1.6% (inactive) |
| O=C(NCc1ccco1)c1ccc(NS(=O)(=O)c2cccc([N+](=O)[O-])c2)cc1 | -4.6% (inactive) |
